From PubChem BioAssay (EPA / NIEHS) come the findings set out here.

Inconclusive results are not listed. Active and inactive are the calls of the source. How the source made its calls, unless noted: active means hit-call score of the fitted dose curve at least 0.9, where 1 is the maximum; inactive means score below 0.9.

What is called AC50 is the concentration at which the activity in the assay is half-maximal.

Read-out in assay [1]: Interleukin-1 alpha (IL1a), IL1A (gene 3552)
In words: BSK_LPS_IL1a: BioMAP Diversity Plus: LPS Assay for Interleukin-1 alpha (IL1a) Biomarker Activity (AID 2283080). Conditions: primary human HUVEC with PBMC; actives raise or lower the signal. Summed up: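 Measured: IL-1 alpha via ELISA at 24 h in LPS-activated human umbilical vein endothelium–PBMC co-culture. Baseline: DMSO, bidirectional fitting.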

A short description of assay [2]: BSK_LPS_PGE2: BioMAP Diversity Plus: LPS Assay for Prostaglandin E2 (PGE2) Biomarker Activity (AID 2283082). The note with it: primary human HUVEC with PBMC; actives raise or lower the signal. Summed up:
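Endpoint derived from bidirectional curve fitting versus DMSO of ELISA-measured PGE2 in LPS-stimulated human primary vascular co-culture (HUVEC with PBMC) harvested at 24 h.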

Read-out in assay [3]: Macrophage colony-stimulating factor (MCSF), CSF1 (gene 1435)
In words: BSK_LPS_MCSF: BioMAP Diversity Plus: LPS Assay for Macrophage colony-stimulating factor (MCSF) Biomarker Activity (AID 2283083). Conditions: primary human HUVEC with PBMC; actives raise or lower the signal. Summed up: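 Compound is added to a human vascular primary co-culture of umbilical vein endothelium and blood mononuclear cells. After 24 h, M-CSF is quantified by ELISA. Signal changes are fitted in both directions against DMSO.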

Read-out in assay [4]: Tissue Factor, F3 (gene 2152)
In words: BSK_LPS_TissueFactor: BioMAP Diversity Plus: LPS Assay for Tissue Factor Biomarker Activity (AID 2283084). The note with it: primary human HUVEC with PBMC; actives raise or lower the signal. The essentials:
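In this co-culture system of umbilical vein endothelium with PBMC, stimulated with LPS, cell-surface CD142 is detected by ELISA at 24 h. Endpoint values derive from bidirectional fitting, DMSO serving as baseline.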

Read-out in assay [5]: Tumor necrosis factor (Homo sapiens) (UniProt P01375)
Briefly: BSK_LPS_TNFa: BioMAP Diversity Plus: LPS Assay for Tumour Necrosis Factor alpha (TNFa) Biomarker Activity (AID 2283085). Conditions: primary human HUVEC with PBMC; actives raise or lower the signal. The essentials: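 Primary human vascular co-culture of HUVEC and PBMC; TNFa ELISA 24 h after treatment, analysed as increase or decrease relative to DMSO control.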

Read-out in assay [6]: Vascular cell adhesion molecule 1 (VCAM1), VCAM1 (gene 7412)
Briefly: BSK_LPS_VCAM1: BioMAP Diversity Plus: LPS Assay for Vascular cell adhesion molecule 1 (VCAM1) Biomarker Activity (AID 2283086). The note with it: primary human HUVEC with PBMC; actives raise or lower the signal. The essentials: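 Primary human vascular co-culture (umbilical vein endothelium plus PBMC) stimulated with LPS received chemical; 24 h later VCAM-1 was read by ELISA. Overt cytotoxicity was assessed by sulforhodamine B staining of parallel cultures at the same time point.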

Read-out in a further assay: CD38, CD38 (gene 952)
In words: BSK_SAg_CD38: BioMAP Diversity Plus: SAg Assay for CD38 Biomarker Activity (AID 2283087). Conditions: primary human HUVEC with PBMC; actives raise or lower the signal. The essentials:
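Fluorescence ELISA of cell-surface CD38 served as the read-out, with either increase or decrease fitted against DMSO controls. Cells were a human umbilical vein endothelium plus PBMC co-culture under SEB/TSST-1 stimulation, measured 24 h after dosing.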

Read-out in another assay: CD40, CD40 (gene 958)
In words: BSK_SAg_CD40: BioMAP Diversity Plus: SAg Assay for CD40 Biomarker Activity (AID 2283088). Conditions: primary human HUVEC with PBMC; actives raise or lower the signal. The essentials:
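Fluorescence ELISA read-out of CD40 from umbilical vein endothelium plus peripheral blood mononuclear cells, sampled 24 h after dosing. Values come from bidirectional curve fitting with DMSO as baseline.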

Read-out in another assay: CD69, CD69 (gene 969)
Briefly: BSK_SAg_CD69: BioMAP Diversity Plus: SAg Assay for CD69 Biomarker Activity (AID 2283089).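 On AC50: cell surface CD69 protein quantified by ELISA with fluorescence detection.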 The note with it: primary human HUVEC with PBMC; actives raise or lower the signal. The essentials: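 HUVEC co-cultured with PBMC were dosed with chemical, and CD69 was measured by ELISA with fluorescence read-out 24 h later. Bidirectional curve fitting used DMSO as negative control and activity baseline.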

Read-out in assay [7]: Monocyte Chemoattractant Protein-1 (MCP1), CCL2 (gene 6347)
Briefly: BSK_SAg_MCP1: BioMAP Diversity Plus: SAg Assay for Monocyte Chemoattractant Protein-1 (MCP1) Biomarker Activity (AID 2283090). The note with it: primary human HUVEC with PBMC; actives raise or lower the signal. Summed up:
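MCP-1 levels in the endothelial–PBMC SAg co-culture were quantified by ELISA at 24 h post-dosing; both increases and decreases versus DMSO scored. Cytotoxicity monitored by SRB total protein in parallel cultures.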

Read-out in assay [8]: E-selectin (Homo sapiens) (UniProt P16581)
Briefly: BSK_SAg_Eselectin: BioMAP Diversity Plus: SAg Assay for Eselectin Biomarker Activity (AID 2283091). The note with it: primary human HUVEC with PBMC; actives raise or lower the signal. Summed up: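 Primary human endothelial cells and peripheral blood mononuclear cells were co-cultured and exposed to chemical for 24 hours. E-selectin levels were then quantified by ELISA, with bidirectional curve fitting normalised to DMSO controls.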

Read-out in assay [9]: Monokine induced gamma interferon (MIG), CXCL9 (gene 4283)
In words: BSK_SAg_MIG: BioMAP Diversity Plus: SAg Assay for Monokine induced gamma interferon (MIG) Biomarker Activity (AID 2283092). Conditions: primary human HUVEC with PBMC; actives raise or lower the signal. The essentials: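 HUVEC plus human PBMC co-culture, chemicals dosed and MIG (CXCL9) quantified by ELISA at 24 h. Bidirectional curve fitting against DMSO as negative control and baseline, so both gain and loss of signal count as activity.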

Assay [10] is described as follows: BSK_SAg_PBMCCytotoxicity: PBMC Cytotoxicity Assessment in the BioMAP Diversity Plus: SAg Assay (AID 2283093).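 Further: PBMC viability measured as Alamar Blue reduction fluorescence at 546/580 nm; fitted both ways against DMSO so a hit may be loss or gain of signal.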 The note with it: primary human HUVEC with PBMC. The essentials:
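Compound added to 75,000 PBMC/well for 1 h; SEB and TSST-1 then added at 20 ng/mL final each; 90 h incubation; Alamar Blue 6 h; read 546/580 nm ex/em. Activity fitted bidirectionally relative to DMSO baseline.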

Read-out in assay [11]: Interleukin-8 (IL8), CXCL8 (gene 3576)
Briefly: BSK_SAg_IL8: BioMAP Diversity Plus: SAg Assay for Interleukin-8 (IL8) Biomarker Activity (AID 2283094). Conditions: primary human HUVEC with PBMC; actives raise or lower the signal. Summed up: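 In this co-culture of human umbilical vein endothelium with peripheral blood mononuclear cells, IL-8 is assayed by ELISA at 24 h. DMSO serves as baseline for bidirectional curve fitting.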

Assay [12] can be described thus: BSK_SAg_Proliferation: Cell Proliferation Assessment in the BioMAP Diversity Plus: SAg Assay (AID 2283095).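 Further: relative cell number as total protein by SRB absorbance in sub-confluent culture.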 Conditions: primary human HUVEC with PBMC. The essentials: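 Readout is SRB-stained protein (560 nm) in a primary human HUVEC and PBMC co-culture; sub-confluent cultures are read at 96 h. Activity is fitted bidirectionally using DMSO as baseline.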
Assay [13] in a line: BSK_SAg_SRB: Viability Assessment in the BioMAP Diversity Plus: SAg Assay (AID 2283096).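 Further: cells read one day after compound addition; hits may be either gain or loss of signal compared with DMSO.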 The note with it: primary human HUVEC with PBMC. The essentials:
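Total protein by sulforhodamine B staining, 24 h after dosing, in HUVEC–PBMC co-culture; DMSO-referenced bidirectional fitting.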

Assay [14] has as its target human CYP19A1, CYP19A1 (gene 1588) (UniProt P11511). Briefly: NVS_ADME_hCYP19A1: NovaScreen (NVS) CYP450-related Enzyme Activity (ADME) Assay for human CYP19A1 (AID 2283098; active means hit-call score of the fitted dose curve at least 0.9, where 1 is the maximum;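 on AC50: potency for inhibitors seen as loss of fluorescent enzyme signal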). The essentials:
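Biochem, cell-free; recombinant enzyme + specific substrate; fluorescence intensity at 0.5 h post-dose; 10 uM duplicate primary, conc. series for actives; acetonitrile = negative control/baseline; positive and negative controls on every plate.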

Sequence of Tumor necrosis factor (Homo sapiens) (P01375 whole entry, looked up): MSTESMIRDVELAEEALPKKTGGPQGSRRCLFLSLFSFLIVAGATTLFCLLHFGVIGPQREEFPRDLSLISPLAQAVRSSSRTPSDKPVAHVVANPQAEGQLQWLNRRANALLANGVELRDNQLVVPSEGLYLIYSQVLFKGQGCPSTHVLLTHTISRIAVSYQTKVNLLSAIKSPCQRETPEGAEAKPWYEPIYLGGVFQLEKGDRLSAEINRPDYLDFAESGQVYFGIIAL
Sequence of E-selectin (Homo sapiens) (P16581 whole entry, looked up): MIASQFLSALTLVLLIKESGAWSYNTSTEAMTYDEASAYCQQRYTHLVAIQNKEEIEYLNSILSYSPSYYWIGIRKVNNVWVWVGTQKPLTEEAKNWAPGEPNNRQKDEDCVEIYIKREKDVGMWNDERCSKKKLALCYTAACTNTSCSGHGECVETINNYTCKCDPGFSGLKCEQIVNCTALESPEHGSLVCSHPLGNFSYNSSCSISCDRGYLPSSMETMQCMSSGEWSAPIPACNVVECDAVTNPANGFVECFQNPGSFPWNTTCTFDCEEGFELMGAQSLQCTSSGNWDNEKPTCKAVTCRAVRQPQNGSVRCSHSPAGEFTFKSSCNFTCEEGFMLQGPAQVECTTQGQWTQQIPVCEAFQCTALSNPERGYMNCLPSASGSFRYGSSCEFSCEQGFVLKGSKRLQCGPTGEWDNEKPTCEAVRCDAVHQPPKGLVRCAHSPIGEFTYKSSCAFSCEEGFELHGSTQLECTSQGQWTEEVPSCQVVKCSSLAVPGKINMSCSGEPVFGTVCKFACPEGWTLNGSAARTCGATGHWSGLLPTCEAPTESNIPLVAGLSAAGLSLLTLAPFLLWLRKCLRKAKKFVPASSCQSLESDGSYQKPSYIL
Sequence of human CYP19A1, CYP19A1 (gene 1588) (P11511 whole entry, looked up): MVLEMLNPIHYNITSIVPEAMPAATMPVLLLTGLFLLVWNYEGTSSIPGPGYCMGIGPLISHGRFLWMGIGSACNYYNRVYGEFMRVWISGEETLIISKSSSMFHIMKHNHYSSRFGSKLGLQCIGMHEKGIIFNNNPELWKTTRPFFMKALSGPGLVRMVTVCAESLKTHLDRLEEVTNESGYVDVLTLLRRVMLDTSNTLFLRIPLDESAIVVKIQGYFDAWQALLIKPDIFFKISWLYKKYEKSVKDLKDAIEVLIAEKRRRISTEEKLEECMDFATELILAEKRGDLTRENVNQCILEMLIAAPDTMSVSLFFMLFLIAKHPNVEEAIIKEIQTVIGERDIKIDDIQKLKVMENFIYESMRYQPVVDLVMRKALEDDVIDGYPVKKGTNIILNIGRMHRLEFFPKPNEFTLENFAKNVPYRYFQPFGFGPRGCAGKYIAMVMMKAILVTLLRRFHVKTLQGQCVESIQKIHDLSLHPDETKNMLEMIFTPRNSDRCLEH

`CS(=O)(=O)c1ccc(C(=O)C2C(=O)CCCC2=O)c([N+](=O)[O-])c1`: the outcome in assay [1], in assay [2], in assay [3], in [4], in [5] and in [6] was inactive. The outcome in the assay with CD38, CD38 (gene 952) was “inactive”; in the assay with CD40, CD40 (gene 958), “inactive”; in the assay with CD69, CD69 (gene 969), “inactive”; in [7], “inactive”; in assay [8] it was “inactive”; in assay [9], “inactive”. Also, the result in assay [10], in assay [11], in assay [12] and in [13] was inactive.
As to `COC(=O)N(C(=O)N1CO[C@@]2(C(=O)OC)Cc3cc(Cl)ccc3C2=N1)c1ccc(OC(F)(F)F)cc1`, the outcome in [1], in assay [2], in assay [3], in assay [4], in assay [5] and in assay [6] was inactive. Further, the result in assay [8], in assay [9] and in [10] was inactive. Moreover, the AC50 in the assay with CD38, CD38 (gene 952) is 5.95 µM (active); with CD40, CD40 (gene 958), 5.46 µM (active); with CD69, CD69 (gene 969), 6.93 µM (active); in [7], 5.47 µM (active); in [11], 5.25 µM (active); in [12] it was 7.29 µM (active). Also, the AC50 in assay [13] was 5.59 µM (active).
For the compound `CCOc1nc(C(Cl)(Cl)Cl)ns1`, the result in assay [1], in [2], in assay [3], in assay [4], in assay [5] and in assay [6] was inactive. Also, the outcome was “inactive” in the assay with CD38, CD38 (gene 952); “inactive” in the assay with CD40, CD40 (gene 958); “inactive” with CD69, CD69 (gene 969); “inactive” in assay [7]; “inactive” in assay [9]; “inactive” in [10]. The result in [11], in assay [12] and in assay [13] was inactive. Further, in assay [8], the concentration at half-maximal activity (AC50) was 13.3 µM (active).
On to `COc1cc(OC)nc(NC(=O)NS(=O)(=O)c2ncccc2OCC(F)(F)F)n1`, for which the result in [1], in [2], in assay [3], in [4], in assay [5] and in assay [6] was inactive. The outcome with CD38, CD38 (gene 952) was “inactive”; with CD40, CD40 (gene 958) it was “inactive”; with CD69, CD69 (gene 969), “inactive”; in assay [7], “inactive”; in assay [8], “inactive”; in assay [9], “inactive”. For the same compound, the outcome in [10], in assay [11], in [12] and in [13] was inactive.
Take `N#CN=C1SCCN1Cc1ccc(Cl)nc1`: the result in assay [1], in [2], in [3], in assay [4], in assay [5] and in assay [6] was inactive. Further, the outcome with CD38, CD38 (gene 952) is “inactive”; with CD40, CD40 (gene 958), “inactive”; with CD69, CD69 (gene 969), “inactive”; in assay [7], “inactive”; in assay [8] it was “inactive”; in assay [9], “inactive”. The result in assay [10], in [11], in [12] and in assay [13] was inactive. Further, in assay [14], the AC50 is 0.933 µM (active).
For the compound `COCC(=O)N(c1c(C)cccc1C)C(C)C(=O)OC` (stereo not drawn), the result in assay [1], in assay [2], in [3], in assay [4], in [5] and in assay [6] was inactive. Besides, the outcome was “inactive” with CD38, CD38 (gene 952); “inactive” in the assay with CD40, CD40 (gene 958); “inactive” in the assay with CD69, CD69 (gene 969); “inactive” in assay [7]; “inactive” in assay [8]; “inactive” in [9]. Also, the result in [10], in [11], in assay [12] and in [14] was inactive. In [13], the concentration at half-maximal activity (AC50) is 26.1 µM (active).
